Assay results taken from article PMC4336329 (PLoS ONE, 2015).
Hit rate of the full screen: of about 310,000 compounds, about 14,000 (4.5%) showed an effect of 50% or more. The effect is printed as a negative number. The entries come from a sample that favours strong results as a whole.

Biological target: human ether-à-go-go-related gene (hERG) potassium channel (human, UniProt Q12809)
Assay: primary screen, population patch clamp on CHO cells stably expressing hERG; higher = less effect of the substance
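Also: peak tail current of the secondary pulse compared with the same well before compound.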

Chain of human ether-à-go-go-related gene (hERG) potassium channel (Q12809 whole entry, looked up): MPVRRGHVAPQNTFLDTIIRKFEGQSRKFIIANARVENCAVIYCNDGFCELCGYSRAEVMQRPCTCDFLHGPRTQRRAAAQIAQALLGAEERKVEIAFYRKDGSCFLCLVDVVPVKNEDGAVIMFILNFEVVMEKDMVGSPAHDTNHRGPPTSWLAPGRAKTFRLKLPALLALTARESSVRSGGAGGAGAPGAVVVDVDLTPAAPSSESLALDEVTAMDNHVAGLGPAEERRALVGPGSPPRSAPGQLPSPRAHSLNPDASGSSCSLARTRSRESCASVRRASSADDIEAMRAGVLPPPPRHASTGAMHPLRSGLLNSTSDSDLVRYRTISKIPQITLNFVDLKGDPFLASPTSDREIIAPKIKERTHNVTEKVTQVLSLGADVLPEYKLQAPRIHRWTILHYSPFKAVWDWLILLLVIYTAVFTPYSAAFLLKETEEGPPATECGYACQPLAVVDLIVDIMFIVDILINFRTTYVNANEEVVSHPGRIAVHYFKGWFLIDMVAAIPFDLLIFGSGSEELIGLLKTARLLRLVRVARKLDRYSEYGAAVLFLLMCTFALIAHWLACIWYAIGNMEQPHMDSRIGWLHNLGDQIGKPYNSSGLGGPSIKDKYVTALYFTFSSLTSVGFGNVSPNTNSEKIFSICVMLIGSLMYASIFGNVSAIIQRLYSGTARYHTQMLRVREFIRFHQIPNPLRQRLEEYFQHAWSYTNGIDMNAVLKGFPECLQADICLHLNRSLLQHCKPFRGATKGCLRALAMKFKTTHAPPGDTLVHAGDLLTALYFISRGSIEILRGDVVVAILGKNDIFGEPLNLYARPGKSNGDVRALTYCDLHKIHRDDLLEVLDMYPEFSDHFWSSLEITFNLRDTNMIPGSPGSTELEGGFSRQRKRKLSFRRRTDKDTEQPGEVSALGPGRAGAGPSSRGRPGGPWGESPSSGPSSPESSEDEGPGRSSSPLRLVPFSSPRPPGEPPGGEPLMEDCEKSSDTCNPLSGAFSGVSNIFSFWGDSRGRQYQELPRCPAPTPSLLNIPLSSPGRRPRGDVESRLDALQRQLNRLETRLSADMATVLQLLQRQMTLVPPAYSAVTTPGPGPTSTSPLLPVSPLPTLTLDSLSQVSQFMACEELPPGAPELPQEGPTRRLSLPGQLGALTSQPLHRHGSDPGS

Row | Compound | hERG current change (%, negative = inhibition) at 10uM
1 | COc1ccc(CCN(C)Cc2ccc(OC)c(OCc3ccccc3)c2)cc1OC | -81.6%
2 | COc1ccc(NC(=O)C/C(C)=N/NC(=O)C(=O)NC2CCCCC2)c(OC)c1 | -8.46%
3 | COc1cc(C(=O)N/N=C/c2ccc(OC)c(CN3CCN(c4ccc(F)cc4)CC3)c2)ccc1O | -75.3%
4 | O=C(Nc1ccc(F)cc1)N1CCN(c2ccc(F)cc2)CC1 | -67.8%
5 | Cc1ccc(NC(=O)[C@H](C)NC(=O)C2CCN(C(=O)[C@@H](N)CC(C)C)CC2)cc1.Cl | 7.29%
6 | CN1CCCC(CC2c3ccccc3Sc3ccccc32)C1.Cl.O (stereo not drawn) | -52.9%
7 | CC(C)C(=O)Nc1cccc(NC(=O)c2cccc([N+](=O)[O-])c2)c1 | -30.9%
8 | CCOC(=O)C1(CCCc2ccccc2)CCN(C(=O)c2cnc(C)cn2)CC1 | -39.8%
9 | CCc1nc(N2CCN(C(=O)c3ccccc3)CC2)c(C#N)c2c1COC(C)(C)C2 | -46.5%
10 | O=C1CC2(CCN(C(=O)C3CC(=O)N(c4ccc(F)cc4)C3)CC2)Oc2ccccc21 (stereo not drawn) | -78.7%
11 | Cc1ccc(NC(=O)CSc2ccc(-c3ccco3)nn2)cc1 | -7.67%
12 | O=c1oc2ccccc2c(N2CCCCC2)c1CN1CCCCC1 | -18.4%
13 | Cc1ccccc1C(=O)N1N=C(c2cccc(NS(C)(=O)=O)c2)CC1c1cccs1 (stereo not drawn) | -6.36%
14 | COC(=O)CCCC1=CC2=CC(=O)C(C)(OC(=O)c3cccs3)C(=O)C2=CN1CCc1c[nH]c2ccccc12 (stereo not drawn) | 15%
15 | CNC(=O)N1c2ccccc2NC(=O)CC1C (stereo not drawn) | 9.32%
16 | CCCCCn1c(SCCN2CCOCC2)nc2c1c(=O)[nH]c(=O)n2C | -66.5%
17 | Cc1ccc(NC(=O)Cn2c(=O)n(Cc3ccco3)c(=N)c3c4c(sc32)COC(C)(C)C4)cc1 | -7.76%
18 | COc1ccc(CCNCC(O)COc2ccc(OC)cc2C(C)(C)C)cc1 (stereo not drawn) | -38.8%
19 | C=CCn1c(CSc2nc3ccccc3s2)nnc1SCC(=O)NCc1ccccc1 | -43.9%
20 | CCCCSc1nnc(CNC(=O)C23CC4CC(CC(C4)C2)C3)n1Cc1ccccc1 | -29.7%
21 | CCOC(=O)N1CCC(N2C(=O)c3ccccc3C2Nc2cccnc2)CC1 (stereo not drawn) | 1.81%
22 | O=C(COc1ccccc1)Nc1ccccc1C(=O)NCc1ccco1 | -6.63%
23 | CCCCNC(=O)Cn1nc(-c2ccc(C)cc2)ccc1=O | -1.13%
24 | Cc1ccc2c(COC(=O)c3ccc(NC(=O)CC#N)cc3)cc(=O)oc2c1C | 3.63%
